GIRK2 activator – GIRK2 channel activators by thallium flux; HEK293 GIRK2/NPY4 cells, thallium flux fluorescence; activation (% efficacy), % for hits at 37.5 µM; 34,000 tested, under 10 active;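 active = primary screen hit, no activity in plain HEK293 cells, and in GIRK2-only cells above 5% efficacy rising with concentration; inactive = the rest, including fluorescent compounds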;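 also: efficacy is normalized control-subtracted fluorescence 15 s after thallium addition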
Target sequence (P48051 whole entry, looked up): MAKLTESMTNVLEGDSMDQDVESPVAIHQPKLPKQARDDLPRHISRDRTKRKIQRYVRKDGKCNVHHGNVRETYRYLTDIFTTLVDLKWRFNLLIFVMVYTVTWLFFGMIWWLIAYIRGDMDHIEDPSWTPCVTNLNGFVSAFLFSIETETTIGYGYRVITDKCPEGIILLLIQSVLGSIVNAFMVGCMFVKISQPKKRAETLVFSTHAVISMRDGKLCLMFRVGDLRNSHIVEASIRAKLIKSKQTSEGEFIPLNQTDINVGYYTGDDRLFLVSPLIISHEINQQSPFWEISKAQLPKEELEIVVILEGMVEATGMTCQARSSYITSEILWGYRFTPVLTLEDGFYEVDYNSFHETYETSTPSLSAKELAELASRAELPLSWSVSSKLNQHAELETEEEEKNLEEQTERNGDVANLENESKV
GluA2 TARP mod – modulators of AMPA receptor GluA2-stargazin complexes. HEK293 GluA2+stargazin, membrane potential dye (FDSS), glutamate EC50; hits were called plate by plate, in both directions. calls only at 30 µM. hit rate 3.5% among 40,000. O88602+P19491;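 active = any of four per-well response measures lying three or more SD from its plate-wide compound average, in either direction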
* marks the source's active call; other numbers are inactive results; i = inactive; / = no result shown; + = active, no number. Shown is part of a subset that was picked to be rich in hits.

SMILES	GIRK2 activator	GluA2 TARP mod
O=C(Nc1c2c(nn1-c1ccccc1)CS(=O)(=O)C2)C(=O)N1CCCC1	i	+
Cc1ccc(NC(=O)CN2N=NC3C(=O)N(c4ccc(F)c(Cl)c4)C(=O)C32)c(C)c1 (stereo unspecified)	/	i
O=S(=O)(c1cccc2cccnc12)N1CCCCCC1	/	i
CC(=O)N1CCc2ccc(NC(=O)c3ccc(F)c(F)c3)cc21	i	i
COc1ccc(C)cc1NC(=O)C(=O)NCC(c1ccc(F)cc1)N1CCOCC1 (stereo unspecified)	i	i
C=CCn1c(=O)c2sc(N(CC)CC)nc2n(CC(=O)Nc2c(C)cccc2C)c1=O	i	i
Cc1ccc(S(=O)(=O)Nc2ccc3c(c2)N(C(=O)c2ccccc2)CCC3)cc1C	/	i
COc1ccc(-c2nnc(NC(=O)C3CCCN3S(C)(=O)=O)o2)c(OC)c1 (stereo unspecified)	i	i
COCCCn1c(N)c(S(=O)(=O)c2ccc(Cl)cc2)c2nc3ccccc3nc21	i	+
CC(C)(Oc1ccc(Cl)cc1)C(=O)NCC1CCN(C(=O)Nc2ccc(F)cc2)CC1	i	i
CC(=O)Nc1cccc(NC(=O)c2cc3c(=O)n(C)c(=O)n(C)c3s2)c1	i	+
O=C(Cc1ccc(Cl)cc1)Nc1ccc(N2CCCCS2(=O)=O)cc1	/	i
CNC(=O)C1Cc2ccccc2N1C(=O)c1ccccc1SC(F)F (stereo unspecified)	i	i
Cc1c(Cl)cccc1NC(=O)CSc1ncc(S(=O)(=O)c2cccs2)c(N)n1	i	i
COc1ccccc1C(=O)Nc1sc(SCC(N)=O)nc1-c1ccccc1	i	+
Cn1c(=O)c2cc(C(=O)N3CCCC3)sc2n(C)c1=O	i	+
Cc1ccc([N+](=O)[O-])cc1NC(=O)c1ccc(=O)n(Cc2ccccc2)c1	i	i
COc1ccc(Cl)cc1S(=O)(=O)NCC1CCN(C(=O)Nc2ccc(F)cc2)CC1	i	+
COCCNC(=O)C(=O)Nc1c2c(nn1-c1ccc(Cl)cc1)CS(=O)(=O)C2	/	+
O=C(O)c1ccc(/C=C/C(=O)c2ccco2)cc1	/	+
NC(=O)CSc1nc(-c2ccccc2)c(NC(=O)CCCc2ccccc2)s1	i	+
C=CCN1CC(c2nc3ccccc3n2Cc2ccc(Cl)cc2)CC1=O (stereo unspecified)	/	+
COc1cc(/C=C2\SC(=S)N(c3cccc(C)c3C)C2=O)cc(OC)c1OC	/	+
CC(C)C(=O)Nc1nn(C)c2c1CC(C)C(=O)N2 (stereo unspecified)	i	i
COc1ccccc1-c1ccc(N2CCC(C(=O)N3CCN(c4ccccc4OC)CC3)CC2)nn1	i	i
SMILES	GIRK2 activator	GluA2 TARP mod
COc1cccc(C(CNC(=O)COc2ccc(C)cc2)N2CCOCC2)c1 (stereo unspecified)	/	i
Cn1c(=NC(=O)CS(=O)(=O)Cc2ccccc2)sc2cc3c(cc21)OCO3	i	i
O=C(NCCc1ccncc1)C1CN(C(=O)c2cccs2)C1	i	i
COc1ccc(N2CCN(CCn3c(C)c(C)n4c5c(=O)[nH]c(=O)n(C)c5nc34)CC2)cc1	/	i
CSc1ccccc1C(=O)NCC1CCN(C(=O)c2ccccc2F)CC1	i	i
COc1cccc2sc(=NC(=O)c3cc(C)no3)n(C)c12	i	+
Cc1cn2c3c(=O)n(Cc4ccccc4Cl)c(=O)n(C)c3nc2n1CCO	i	i
NC(=O)c1oc2ccccc2c1NC(=O)C12CC3CC(CC(C3)C1)C2	i	i
COc1ccc(-n2nnc(S(=O)(=O)c3ccc(C)cc3)c2C)cc1Cl	i	i
CCOc1ccccc1C(=O)N1CCN(c2ncnc3c2nnn3-c2ccc(F)cc2)CC1	i	i
Cc1cccc(Cn2c(C3CC(=O)N(Cc4ccccc4)C3)nc3ccccc32)c1 (stereo unspecified)	/	+
COC(=O)c1ccsc1NC(=O)CC1Nc2cc(C)c(C)cc2NC1=O (stereo unspecified)	i	+
O=C(NC1CCCCC1)N(CCCO)CC(O)Cn1c2ccccc2c2ccccc21 (stereo unspecified)	i	i
CCOc1ccc2ccccc2c1C(=O)NCCc1ccsc1	i	+
Cc1ccc(NC(=O)C(=O)N2CCN(c3cccc(Cl)c3)CC2)c([N+](=O)[O-])c1	/	i
COc1ccc(S(=O)(=O)NCC(C)(O)CCSC)cc1Cl (stereo unspecified)	i	+
C=CCn1c(N/N=C/c2cccc(OC)c2O)nc2c1c(=O)n(C)c(=O)n2C	/	+
COC(=O)Nc1nc(CC(=O)Nc2ccc3c(c2)OCCO3)cs1	i	/
O=C(NCC(O)(c1ccco1)C1CC1)Nc1ccccc1C(F)(F)F (stereo unspecified)	i	i
CS(=O)(=O)c1ccc(CC(=O)N2CCN(c3nc4c(Cl)cccc4s3)CC2)cc1	/	i
CN1CCC(CNS(=O)(=O)c2ccccc2Cl)CC1	i	i
O=C1c2ccccc2C(O)(Cc2ccccc2)N1C(c1ccccc1)c1ccccc1 (stereo unspecified)	/	+
COc1ccc(Cl)cc1NC(=O)NCC1CCN(C(=O)Nc2ccc(F)cc2)CC1	i	i
O=C(c1ccc(Br)s1)N(CCN1CCOCC1)c1nc2ccccc2s1	i	i
N#Cc1nc(-c2ccc(S(=O)(=O)N3CCCCCC3)cc2)oc1NCCN1CCOCC1	i	i
SMILES	GIRK2 activator	GluA2 TARP mod
O=C(Nc1nc2ncccc2cc1-c1ccccc1)C1CCCC1	i	i
COc1cc(NC(=O)c2cc3ccccc3o/c2=N/NS(=O)(=O)c2ccccc2)cc(OC)c1	i	/
COc1cccc(Nc2nc(-c3cccnc3)nc3ccccc23)c1	/	i
O=C(NCC1CCN(C(=O)c2cc3ccccc3o2)CC1)c1cc(-c2ccccc2)on1	i	+
CC1CN(CC(=O)Nc2c(F)cccc2F)CC(C)O1 (stereo unspecified)	/	i
N#Cc1ccsc1NC(=O)CCCS(=O)(=O)c1ccccc1	i	+
Cc1ccc(Cl)cc1NC(=O)c1ccc(=O)n(Cc2ccccc2F)c1	i	i
O=S(=O)(c1cccs1)N1CCN(Cc2nnnn2-c2ccc(F)cc2)CC1	i	+
O=C(COc1ccccc1)N1CCC(CNC(=O)C2(c3cccs3)CCCC2)CC1	i	i
CCOC(=O)c1ccccc1NC(=O)CSc1c(CC(C)C)cnc2c1c(=O)n(C)c(=O)n2C	/	+
Cn1c(=O)c2ccc(C(=O)NC3CCCCC3)cc2n2c(SCC(N)=O)nnc12	i	+
COc1cc(/C=C/C(=O)N2CCCCCC2)ccc1OCc1ccccc1	i	i
COc1ccc(CCNC(=O)Nc2ccc3c(c2)N(C(=O)c2ccccc2)CCC3)cc1	i	/
O=C(Nc1ccccc1)C(=O)Nc1ccccc1[N+](=O)[O-]	/	i
CCOc1ccc(C2NC(=O)NC(CS(=O)(=O)c3ccc(OC)c(Cl)c3)=C2C(=O)OC)cc1 (stereo unspecified)	/	i
COC(=O)Nc1nc(CC(=O)NCCc2c[nH]c3ccccc23)cs1	i	/
CCOC(=O)c1ccc(NC(=O)CN2C(=O)S/C(=C\C(=O)Nc3ccccc3)C2=O)cc1	/	i
CCC(=O)N1c2ccccc2NC2=C(C(=O)CC(C)(C)C2)C1c1ccc(OCc2ccccc2)cc1 (stereo unspecified)	/	+
c1coc(CNc2nc(N3CCOCC3)nc(N3CCOCC3)n2)c1	i	i

Screening results: PubChem, several laboratories
